One test has as its target Albumin (Bos taurus) (UniProt P02769). The test is described as follows: compounds binding labelled BSA control protein – biochemical, small-molecule microarray, Alexa647 label, 635/667 nm fluorescence, artefact control for SMM control protein annotation, profiling panel (AID 1118).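 Further: score merges 667 nm emission intensity and signal-to-noise per printed compound spot.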 Particulars: BSA-A647 binding, fluorescence 635 nm, higher = more signal.
A short description of test [1]: probe aXIP binding to arrayed compounds – biochemical, NeuroSMM set, 635/667 nm fluorescence, primary screen (AID 1119).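 Further: probe is the protein aXip251-270 applied at 1 µg/mL to compound-printed slides; binding of probe to printed compounds measured as 667 nm fluorescence plus signal to noise.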 Particulars: small-molecule microarray, higher = more signal, called active from +8 up or from −8 down.
The nature of test [2]: probe aNOTCH3 binding on compound microarray – biochemical, small-molecule microarray, 635/667 nm fluorescence, primary screen (AID 1120).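 Further: probe is a biotin-tagged antibody raised against NOTCH3 rather than NOTCH3 protein; score merges spot fluorescence near 667 nm with spot signal to noise.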 Particulars: higher = more signal.
Test [3] can be described thus: probe aNOTCH2 binding on compound microarray – biochemical, small-molecule microarray, 635/667 nm fluorescence, primary screen (AID 1121).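 Further: score merges feature fluorescence read at 667 nm with its signal to noise.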 Particulars: higher = more signal.
Test [4] deals with Carbonic anhydrase 2 (Homo sapiens) (UniProt P00918). The test is described as follows: compounds binding carbonic anhydrase 2 – biochemical, small-molecule microarray, Alexa647-labelled CAII, profiling panel (AID 1122). The conditions noted are these: CAII-A647 binding fluorescence, higher = more signal.
The nature of test [5]: COS7 lysate on small-molecule microarray, probe aHis, 635 nm (AID 1123).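 Further: z-score combines 667nm fluorescence intensity with signal-to-noise per printed compound spot.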 Particulars: COS7 cell lysate, fluorescence, higher = more signal.
Test [6] in a line: probe aLAP1 signal on lysate-treated microarray – cell lysate, small-molecule microarray, COS7 lysate, primary screen (AID 1124).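 Further: lysate comes from COS7 cells expressing LAP1 and is applied at 0.3 µg/mL; score merges spot fluorescence near 667 nm with signal-to-noise over triplicate slides.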 The conditions noted are these: probe aLAP1, fluorescence, higher = more signal.
A further test relates to Sam68 (KHDRBS1). The test is described as follows: compounds binding KHDRBS1 protein – biochemical, small-molecule microarray, 635 nm fluorescence, primary screen (AID 1125).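 Further: score merges 667 nm channel intensity with signal to noise over triplicate slides.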 Particulars: higher = more signal.
Test [7] has as its system Chordin-like protein 2 (CHRDL2). As to the kind of experiment: compounds binding chordin-like 2 – biochemical, small-molecule microarray, 635 nm fluorescence, primary screen (AID 1126).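 Further: printed compound slides probed with Chrdl2 protein at 4 µg/mL for 1 h at 4 C; score merges 667 nm emission intensity with signal to noise over three replicate slides.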 The conditions noted are these: fluorescence 635 nm, higher = more signal.
In test [8] the target is Concanavalin-A (Canavalia ensiformis) (UniProt P02866). The test is described as follows: compounds binding concanavalin A lectin – biochemical, small-molecule microarray, Alexa647 label, 635 nm, artefact control for SMM control protein annotation, primary screen (AID 1127).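 Further: z combines 667 nm emission intensity with signal-to-noise across three replicate slides.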 Particulars: ConA-A647 binding fluorescence, higher = more signal.
Chain of Concanavalin-A (Canavalia ensiformis) (P02866 whole entry, looked up): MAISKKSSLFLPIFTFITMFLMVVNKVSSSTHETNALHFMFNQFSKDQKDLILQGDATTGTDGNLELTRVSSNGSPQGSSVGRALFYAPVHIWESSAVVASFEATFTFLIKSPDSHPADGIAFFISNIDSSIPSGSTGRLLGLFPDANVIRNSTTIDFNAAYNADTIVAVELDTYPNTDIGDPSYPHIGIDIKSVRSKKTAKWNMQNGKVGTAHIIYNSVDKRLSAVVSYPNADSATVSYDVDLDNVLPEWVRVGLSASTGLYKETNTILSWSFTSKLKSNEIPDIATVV
A short description of test [9]: compounds binding Alexa647 anti-His antibody – biochemical, small-molecule microarray, 635 nm fluorescence, artefact control for SMM control protein annotation, primary screen (AID 1128).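 Further: score merges feature fluorescence with signal-to-noise for each printed compound spot.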 Particulars: higher = more signal.
Test [10] concerns Human papillomavirus type 1a E7 protein (residues 1-88). As to the kind of experiment: HPV1a E7 small-molecule binders, primary screen, biochemical, small-molecule microarray, residues 1-88, 635 nm (AID 1129). The conditions noted are these: small-molecule microarray binding, fluorescence 635 nm; higher = more signal.
Test [11] addresses Focal adhesion kinase 1 (Homo sapiens) (UniProt Q05397). As to the kind of experiment: PTK2 protein binding on printed compound slides – biochemical, small-molecule microarray, 635/667 nm fluorescence, BSA, DTT, primary screen (AID 1130).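 Further: composite of spot emission at 667 nm and signal to noise over triplicate slides.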 The conditions noted are these: 635 nm fluorescence, higher = more signal.
The test system of test [12] is Fibrinogen (Alexa647-labelled). As to the kind of experiment: Alexa647-fibrinogen binding to printed small molecules – biochemical, small-molecule microarray, 635/667 nm fluorescence, artefact control for SMM control-protein annotation, profiling panel (AID 1131).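 Further: z-score merges 667 nm fluorescence with per-spot signal-to-noise over triplicate slides.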 The conditions noted are these: fibrinogen-A647 binding fluorescence, higher = more signal.
In test [13] the target is Follistatin (Homo sapiens) (UniProt P19883). As to the kind of experiment: FST protein binding to printed compounds – biochemical, small-molecule microarray, 635/667 nm fluorescence, primary screen (AID 1132). Particulars: 635 nm fluorescence, higher = more signal.
Chain of Follistatin (Homo sapiens) (P19883 whole entry, looked up): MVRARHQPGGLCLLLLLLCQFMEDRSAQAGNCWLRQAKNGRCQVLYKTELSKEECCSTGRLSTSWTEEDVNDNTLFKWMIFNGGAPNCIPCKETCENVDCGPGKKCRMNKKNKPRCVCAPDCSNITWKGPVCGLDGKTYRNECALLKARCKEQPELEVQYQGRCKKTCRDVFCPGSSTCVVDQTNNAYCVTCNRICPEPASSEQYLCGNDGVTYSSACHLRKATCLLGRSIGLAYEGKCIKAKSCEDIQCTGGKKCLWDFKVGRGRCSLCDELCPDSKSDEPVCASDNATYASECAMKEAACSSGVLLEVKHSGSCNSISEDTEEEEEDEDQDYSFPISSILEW
Test [14] concerns the target Fibroblast growth factor 2 (Homo sapiens) (UniProt P09038). The test is described as follows: basic fibroblast growth factor binding to printed compounds – biochemical, small-molecule microarray, 635/667 nm fluorescence, primary screen (AID 1133). The conditions noted are these: FGF2, fluorescence 635/667, higher = more signal.
Test [15] is described as follows: JC-1 mitochondrial potential readout, lung cancer cells – cell-based, A549, JC-1 fluorescence, basal, 24 h, 100 nL, profiling panel (AID 1138).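 Further: A549 lung adenocarcinoma cells under basal conditions with no added stimulus; test concentration not given here.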 The conditions noted are these: higher = more signal.
Another test has as its system Lefty1. The test is described as follows: Lefty1 protein binding to printed compounds – biochemical, small-molecule microarray, 635/667 nm fluorescence, primary screen (AID 1139). Particulars: fluorescence 635/667, higher = more signal.
The test system of test [16] is wheat germ agglutinin (Triticum aestivum), Alexa647-labelled. The test is described as follows: Alexa647-WGA lectin binding to printed small molecules – biochemical, small-molecule microarray, 635/667 nm fluorescence, artefact control for SMM control-protein annotation, profiling panel (AID 1140).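 Further: score merges 667 nm feature emission with signal to noise over triplicate slides.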 Particulars: WGA-A647 binding, 635 nm fluorescence, higher = more signal.

In test [17] the target is Luciferin 4-monooxygenase (Photinus pyralis) (UniProt P08659). As to the kind of experiment: inhibition of purified Photinus pyralis luciferase – biochemical, luminescence, purified enzyme, 2006 set, primary screen (AID 1141).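 Further: cell-free assay with purified firefly luciferase at 100 ng per well in PBS; test concentration not given here.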 Particulars: purified firefly luciferase, SteadyGlo luminescence, 30 min; higher = more signal, called active from +8 up or from −8 down.
Chain of Luciferin 4-monooxygenase (Photinus pyralis) (P08659 whole entry, looked up): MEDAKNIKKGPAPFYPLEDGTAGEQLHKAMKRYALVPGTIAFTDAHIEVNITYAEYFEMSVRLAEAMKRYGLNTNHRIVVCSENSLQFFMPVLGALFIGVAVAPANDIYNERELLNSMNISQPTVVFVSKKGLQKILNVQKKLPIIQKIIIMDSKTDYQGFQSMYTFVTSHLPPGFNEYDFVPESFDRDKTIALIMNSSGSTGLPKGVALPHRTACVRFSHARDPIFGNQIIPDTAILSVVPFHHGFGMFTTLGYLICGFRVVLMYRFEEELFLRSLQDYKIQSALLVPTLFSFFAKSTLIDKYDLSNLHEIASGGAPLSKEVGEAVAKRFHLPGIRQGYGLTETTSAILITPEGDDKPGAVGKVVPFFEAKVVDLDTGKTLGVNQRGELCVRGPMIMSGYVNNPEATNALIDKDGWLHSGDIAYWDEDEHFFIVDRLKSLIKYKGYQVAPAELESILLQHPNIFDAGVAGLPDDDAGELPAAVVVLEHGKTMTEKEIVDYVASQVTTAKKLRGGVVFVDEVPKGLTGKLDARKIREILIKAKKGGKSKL

Each structure is given as a SMILES string. Calls of active or inactive are those of the source.

Chain of Fibroblast growth factor 2 (Homo sapiens) (P09038 whole entry, looked up): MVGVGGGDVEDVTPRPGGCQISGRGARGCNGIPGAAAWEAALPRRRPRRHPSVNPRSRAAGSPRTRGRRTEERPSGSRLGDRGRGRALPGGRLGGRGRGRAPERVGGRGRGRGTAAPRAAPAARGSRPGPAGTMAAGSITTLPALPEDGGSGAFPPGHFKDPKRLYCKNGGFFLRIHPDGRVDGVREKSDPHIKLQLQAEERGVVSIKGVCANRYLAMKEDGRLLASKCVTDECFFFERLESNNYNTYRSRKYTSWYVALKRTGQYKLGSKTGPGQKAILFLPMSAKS
Chain of Focal adhesion kinase 1 (Homo sapiens) (Q05397 whole entry, looked up): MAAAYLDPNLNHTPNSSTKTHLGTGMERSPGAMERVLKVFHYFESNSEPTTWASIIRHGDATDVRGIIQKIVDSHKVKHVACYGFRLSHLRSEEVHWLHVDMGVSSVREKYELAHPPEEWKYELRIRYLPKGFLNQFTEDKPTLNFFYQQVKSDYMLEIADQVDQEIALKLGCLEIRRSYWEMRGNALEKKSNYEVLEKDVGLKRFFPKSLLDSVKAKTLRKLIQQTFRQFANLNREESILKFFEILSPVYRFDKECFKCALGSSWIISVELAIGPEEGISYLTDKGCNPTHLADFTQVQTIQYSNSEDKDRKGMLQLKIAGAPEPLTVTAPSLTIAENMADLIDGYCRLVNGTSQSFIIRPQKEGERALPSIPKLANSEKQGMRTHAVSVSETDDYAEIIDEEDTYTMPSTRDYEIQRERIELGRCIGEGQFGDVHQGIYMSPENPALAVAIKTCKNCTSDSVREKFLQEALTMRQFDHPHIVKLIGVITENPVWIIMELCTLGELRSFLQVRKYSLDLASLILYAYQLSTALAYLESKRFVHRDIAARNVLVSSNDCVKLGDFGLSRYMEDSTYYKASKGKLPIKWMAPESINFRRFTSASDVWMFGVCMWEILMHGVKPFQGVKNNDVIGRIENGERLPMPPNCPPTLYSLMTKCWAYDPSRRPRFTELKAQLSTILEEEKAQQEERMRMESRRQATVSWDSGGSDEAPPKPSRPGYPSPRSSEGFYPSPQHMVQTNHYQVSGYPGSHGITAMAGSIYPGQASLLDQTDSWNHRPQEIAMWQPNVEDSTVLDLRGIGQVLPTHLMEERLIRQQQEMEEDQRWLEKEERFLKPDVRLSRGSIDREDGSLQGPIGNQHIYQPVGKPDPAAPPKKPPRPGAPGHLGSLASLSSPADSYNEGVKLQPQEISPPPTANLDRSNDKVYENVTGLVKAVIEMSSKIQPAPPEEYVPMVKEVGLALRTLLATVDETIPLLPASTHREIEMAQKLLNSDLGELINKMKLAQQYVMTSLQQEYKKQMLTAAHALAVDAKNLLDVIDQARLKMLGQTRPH
Chain of Albumin (Bos taurus) (P02769 whole entry, looked up): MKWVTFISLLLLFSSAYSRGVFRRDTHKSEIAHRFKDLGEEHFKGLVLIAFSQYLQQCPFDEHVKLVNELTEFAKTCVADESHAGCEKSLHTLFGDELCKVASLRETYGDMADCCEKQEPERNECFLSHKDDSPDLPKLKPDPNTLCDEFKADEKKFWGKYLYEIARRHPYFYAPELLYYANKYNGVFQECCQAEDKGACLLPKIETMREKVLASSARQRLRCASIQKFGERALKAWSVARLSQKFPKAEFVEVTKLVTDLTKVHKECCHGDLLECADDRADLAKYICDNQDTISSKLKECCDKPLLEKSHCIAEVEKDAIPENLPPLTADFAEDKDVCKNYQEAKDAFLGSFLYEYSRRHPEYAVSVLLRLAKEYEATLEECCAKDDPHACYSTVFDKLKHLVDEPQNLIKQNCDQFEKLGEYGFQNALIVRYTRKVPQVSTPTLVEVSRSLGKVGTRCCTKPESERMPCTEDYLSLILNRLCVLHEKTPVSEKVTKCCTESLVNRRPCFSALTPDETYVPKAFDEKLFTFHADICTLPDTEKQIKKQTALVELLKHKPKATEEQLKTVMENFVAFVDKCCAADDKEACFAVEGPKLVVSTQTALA

For `COC(=O)[C@@]1(Cc2ccc(OC)cc2)[C@H]2c3cc(C(=O)N4CCCC4)n(Cc4cc(C)n(C)n4)c3C[C@H]2CN1C(=O)c1ccccc1`, the composite z-score in the test with Albumin (Bos taurus) was determined as 1.09; in test [2], 0.313; in test [3] it was 0.446; in test [4], 0.962; in test [5], 3.19; in test [6], 0.637. Besides, the composite z-score with Sam68 (KHDRBS1) was 1.32; in test [7], -1.19; in test [8], 0.485; in test [9], 1.58; in test [10], 1.17; in test [11] it was 2.74. Besides, the composite z-score was 1.05 in test [12]; -0.326 in test [13]; -0.622 in test [14]; -0.801 in the test on Lefty1; 1.33 in test [16]. Also, the composite Z-score in [1] is 5.19 (inactive). Further, the z-score in test [15] is 1.16; in [17], 0.769 (inactive).
As for `CO[C@H]1O[C@H](CO)[C@@H](OC(=O)Nc2ccc(C#N)cc2)[C@@H]2OC(=O)[C@H](Cc3cccc(Br)c3)C/C=C/C[C@@H](Cc3cccc(Br)c3)C(=O)O[C@@H]12`, the composite z-score in the test with Albumin (Bos taurus) was 0.348; in test [2], 0.0935; in [3] it was -0.0711; in test [4], 0.26; in test [5], 0.913; in test [6], 0.23. Besides, the composite z-score is 0.697 in the test on Sam68 (KHDRBS1); 0.116 in test [7]; 0.384 in [8]; 1.26 in test [9]; 0.776 in test [10]; -0.611 in test [11]. The composite z-score in test [12] was 0.448; in test [13] it was 1.2; in test [14] it was 0.707; in the test with Lefty1 it was 1.13; in [16], 0.655. Also, the composite Z-score in test [1] is 0.656 (inactive). In addition, the z-score in test [15] is 1.39; in test [17], 0.782 (inactive).
Take `CC(=O)NCCCC[C@@H]1NC(=O)[C@H]2C[C@@H](C(=O)NCCCCCNC(=O)CS)[C@@H](c3cccc(OCCO)c3)N2C1=O`: the composite z-score with Albumin (Bos taurus) was 0.419; in test [2], -0.27; in test [3] it was -0.173; in [4], 0.364; in test [5] it was 2.34; in test [6], -0.178. In addition, the composite z-score in the test on Sam68 (KHDRBS1) worked out at 0.742; in [7], 0.715; in test [8], 0.493; in test [9], 2.85; in test [10], 0.616; in [11] it was 0.598. The composite z-score in test [12] is 0.108; in test [13] it was 1.33; in [14], 1.6; in the test on Lefty1 it was 0.157; in test [16], 0.29. For the same molecule, in test [1], the composite Z-score is 1.98 (inactive). The z-score in [15] is 0.0396; in test [17], -1.36 (inactive).
As for `COc1ccc(C(=O)Nc2cccc(CN3C(=O)[C@]4(O[C@H](CCn5cc([C@H](O)c6ccccc6)nn5)[C@@H]([Si](C)(C)c5ccc(OC)cc5)[C@@H]4C)c4ccccc43)c2)cc1`, the composite z-score is -0.215 in the test with Albumin (Bos taurus); 0.0916 in [2]; -0.0986 in test [3]; 0.169 in [4]; 0.18 in [5]; -0.206 in test [6]. Moreover, the composite z-score with Sam68 (KHDRBS1) was found to be 0.962; in test [7] it was 0.153; in test [8] it was 0.587; in [9] it was 1.07; in test [10], 0.514; in test [11], 0.31. Further, the composite z-score in test [12] was determined as 0.242; in test [13], 1.19; in test [14] it was 0.348; with Lefty1, 0.752; in [16], 0.12. The composite Z-score in test [1] was -0.213 (inactive). The z-score in test [15] was 0.456; in test [17] it was 0.889 (inactive).
On to `O=C(CS)NCCCCCNC(=O)[C@@H]1C[C@@H]2C(=O)N[C@@H](Cc3ccccc3)C(=O)N2[C@@H]1c1cccc(OCCO)c1`, for which the composite z-score in the test with Albumin (Bos taurus) was -0.884; in test [2], -0.638; in test [3], -0.446; in test [4] it was 0.665; in [5], 2.7; in test [6], 0.426. Further, the composite z-score in the test on Sam68 (KHDRBS1) amounted to 1.34; in test [7], 0.914; in [8], 1.13; in test [9], 0.768; in [10], 1.24; in test [11], 0.334. The composite z-score in test [12] amounted to 0.284; in test [13] it was 1.39; in test [14] it was 1.6; in the test with Lefty1, 0.4; in test [16], 0.288. The composite Z-score in test [1] is -0.32 (inactive). Also, the z-score is 0.296 in [15] and -1.97 (inactive) in test [17].
